Screening results as filed in PubChem BioAssay.
p53ts 39C kill = kills p53ts cells at the nonpermissive temperature; H1299-p53A138V viability at 39C, ATP luminescence, 24 h; Potency, µM (top dose mostly 46.1 µM), usual class: cytotoxic; actives 1.5% (n = 130,000); AID 902; also: nearly all actives have a fitted effect of over 55% in size
p53ts 32C tox = p53ts cell cytotoxicity, permissive temperature | AID 924 | actives 0.93% (n = 130,000) | Potency, µM (doses to about 46.1 µM), usual class: cytotoxic | H1299-p53A138V at 32C, ATP luminescence viability, 24 h; also: nearly all actives have a fitted effect of over 55% in size
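Cells: H1299 p53ts (A138V), 600/well, pre-incubated 16–30 h at 37C. Cpd up to 46 uM, 24 h, 32C. Readout: ATPlite luminescence, 20 min RT. Normalization: DMSO vs tamoxifen 100 uM. AC50 by Hill equation.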
12-hLO inh = blocks human 12-lipoxygenase activity | P18054 | purified 12-hLO, xylenol orange hydroperoxide absorbance | Potency, µM (top dose mostly 57.1 µM), actives largely listed as inhibitors | actives 0.12% (n = 150,000) | AID 1452; also: nearly all actives have a fitted effect of over 55% in size
Target sequence (P18054 whole entry, looked up): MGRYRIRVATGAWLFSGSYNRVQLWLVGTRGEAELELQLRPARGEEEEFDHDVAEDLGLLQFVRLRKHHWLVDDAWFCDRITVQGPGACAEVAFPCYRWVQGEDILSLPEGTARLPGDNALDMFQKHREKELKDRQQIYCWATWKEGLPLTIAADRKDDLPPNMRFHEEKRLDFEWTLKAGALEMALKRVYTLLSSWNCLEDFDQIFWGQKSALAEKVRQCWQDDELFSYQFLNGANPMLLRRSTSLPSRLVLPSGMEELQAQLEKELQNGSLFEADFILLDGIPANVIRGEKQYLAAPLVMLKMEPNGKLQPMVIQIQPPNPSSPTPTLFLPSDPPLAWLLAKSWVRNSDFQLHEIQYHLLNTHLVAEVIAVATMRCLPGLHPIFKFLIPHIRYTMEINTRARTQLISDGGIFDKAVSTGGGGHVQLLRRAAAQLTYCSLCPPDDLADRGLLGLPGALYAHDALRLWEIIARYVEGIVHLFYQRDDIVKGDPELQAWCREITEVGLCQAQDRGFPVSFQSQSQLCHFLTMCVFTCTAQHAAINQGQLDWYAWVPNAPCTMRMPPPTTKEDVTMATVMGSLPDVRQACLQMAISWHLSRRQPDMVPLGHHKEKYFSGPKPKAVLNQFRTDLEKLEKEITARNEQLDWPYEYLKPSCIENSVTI
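Purified human 12hLO (150 nM), preincubated 15 min with compound, then 40 uM arachidonic acid for 30 min, room temperature, Hepes pH 7.0 with 0.01% Triton X-100. Hydroperoxide detected by ferrous iron/xylenol orange; 573/405 nm absorbance ratio gives reaction progress.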
HPGD inh = HPGD (human) dehydrogenase inhibition. actives 4.3% (n = 150,000). AID 894. purified HPGD, NADH fluorescence kinetic, PGE2 substrate. P15428. Potency, µM, most hits filed as inhibitors; active = well fitted inhibition curve with a large enough effect, not every such curve was filed as active; inconclusive = small, poorly fitted or top-dose-only effect, or another doubt; inactive = no such curve, though single readings can be large or run the other way
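NADH formation kinetics: reaction with 30 uM PGE2 and 1 mM NAD+ (final), 20 nM enzyme, Tris-HCl pH 8 with Tween 20, after 15 min compound preincubation at room temperature. Fluorescence change, last versus first of five reads.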
A number is an active result; . = inactive; ? = inconclusive; / = no result shown; [ ] = dose if it differs, or a comment. An excerpt weighted towards active compounds, which were near 4.4% of everything screened. Unless noted, calls follow the shape of the dose curve; as a rule, active = well fitted curve in the direction sought with a large enough effect; inconclusive = small, poorly fitted or top-dose-only effect, or another doubt; inactive = no such curve, though single readings can be large; an effect the other way counts as inactive or inconclusive.

SMILES	p53ts 39C kill	p53ts 32C tox	12-hLO inh	HPGD inh
Fc1ccccc1Cc1cn2cc(-c3ccc(Cl)cc3)nc2s1	10µM	?	/	/
O=C(c1ccc2c(c1)N(Cc1cccc(Cl)c1)C(=O)c1ccccc1S2(=O)=O)N1CCC(Cc2ccccc2)CC1	.	.	/	/
CCc1nn(CCCC(=O)N2CCc3ccccc3C2)c(=O)c2cc3occc3n12	.	.	.	31.6µM
Clc1cccc(-c2ccc(CNCCSc3nnnn3-c3ccccc3)o2)c1	.	?	/	/
Cc1cc(C(=O)Nc2nc3c(s2)CCCC3)cs1	?	?	.	.
Cc1cccc2c1-c1sc(C(=O)N3CCN(c4cccc(Cl)c4)CC3)cc1CO2	.	.	/	/
O=C(Nc1ccc(Oc2ccccc2)cc1)C1CCCO1 (stereo not drawn)	.	?	.	11µM
COc1ccc(NC(=O)C2=C(C)Nc3nc(SCc4ccc(C)cc4C)nn3C2c2cccc(OC)c2OC)cc1 (stereo not drawn)	.	.	/	/
COc1ccc2c(=O)c(-c3ccccc3)coc2c1	5µM	?	.	?
O=C(Cn1ncc2c3ccccc3n(Cc3ccccc3F)c2c1=O)NCCc1ccc(Cl)cc1	.	.	/	/
COc1cc(C(=S)N2CCCC2)cc(OC)c1O	/	/	.	20µM
Cc1ccc(SCCNC(=S)Nc2ccc(C)c(C)c2)cc1	/	/	25µM	.
CCc1ccc(-n2c(SCc3cccc(F)c3)nc3[nH]ncc3c2=O)cc1	?	.	/	/
Cc1cccc(NC(c2cccc(Cl)c2)c2ccc3cccnc3c2O)n1 (stereo not drawn)	13µM	.	/	/
O=C(CSc1ccc2c(c1)OCCO2)NC(=O)Cc1ccccc1	/	/	.	.
O=C(C1CCC(CNS(=O)(=O)c2cccc3cccnc23)CC1)N1CCCC1 (stereo not drawn)	.	.	.	6.3µM
CC(C)C12CC[C@@]3(CC[C@H]4[C@@](C)(CCC[C@]4(C)C(=O)O)[C@@H]3C1)[C@@H](CN)C2	.[9.22 µM]	.[9.22 µM]	.[11.4 µM]	.
Cc1ccc(C)c(Cn2cnc3c(cnn3C(C)(C)C)c2=O)c1	.	.	.	22µM
FC(F)Oc1ccc(NC(=S)NCc2ccccc2)cc1Cl	/	/	?	14µM
C=CCSSSCC=C	.	.	.	28µM
COc1ccccc1-c1cc(C(F)(F)F)nc(S(=O)(=O)CCCC(=O)Nc2cc(Br)ccc2O)n1	?	20µM	/	/
CCN1CCN(CCCNC(=O)c2cc3c(s2)-c2c(C)cccc2OC3)CC1	25µM	?	/	/
N/C(=N\OC(=O)c1ccc(Cl)cc1Cl)c1ccc(Cl)cc1	/	/	.	5µM
N#CCCn1cc(/C=N/O)c(-c2ccc(F)cc2)n1	/	/	.	.
Cc1ccc(CSc2ncc(Cl)c(C(=O)NCc3ccccc3)n2)cc1	.	.	/	/
SMILES	p53ts 39C kill	p53ts 32C tox	12-hLO inh	HPGD inh
CC(=O)CSc1nc2ccccc2s1	/	/	.	.
O=C1CC(c2ccccc2)CCc2sccc2N1 (stereo not drawn)	/	/	.	25µM
Oc1ccccc1-c1cc(-c2ccco2)[nH]n1	/	/	.	?
CC(C)C(=O)NCC(c1ccc2c(c1)OCO2)N1CCN(c2ccccc2F)CC1 (stereo not drawn)	.	.	/	/
Cc1nc2c(ccc3nc(NC(=O)c4ccc5c(c4)OCCO5)sc32)s1	3.2µM	4µM	.	?
Cc1nn(CC(=O)Nc2ccc(C(=O)N3CCCCC3)cc2)c(=O)c2ccccc12	.	.	.	1.1µM
CC1CCN(C(=S)c2ccc3c(c2)OCO3)CC1	/	/	.	28.2µM
N#CC(C#N)=C1C=CC=CN1/C(=C\c1ccco1)C(=O)c1ccc(Br)cc1	/	/	.	16µM
CCn1c(SCC(=O)N/N=C/C=C/c2ccco2)nnc1-c1ccc(OC)cc1	/	/	.	31.6µM
CCOC(=O)CSc1nc2c(c(=O)n1-c1ccc(OC)cc1)SCC2	1.26µM	1.26µM	.	.
Nc1nc(Nc2ccccc2)nc2c1ncn2[C@@H]1O[C@@H](CO)[C@H](O)[C@@H]1O	.	.	.	/
CCOC(=O)c1ccc(NC(=S)Nc2ccccc2)cc1	/	/	.	.
O=C(CCCn1c(=S)[nH]c2ccc(Br)cc2c1=O)NCC1CCCO1 (stereo not drawn)	/	/	.	7.1µM
Cc1nn(CC(=O)Nc2ccc3c(c2)oc2ccccc23)c(=O)c2ccccc12	?	.	.	/
Cn1c(=O)c([N+](=O)[O-])c(NCCc2ccccc2)c2ccccc21	/	/	.	16µM
Oc1ccccc1-c1cc(-c2cccc(F)c2)n[nH]1	?	?	?	.
Cc1nc(N2CCCCC2)c2sc(=S)n(C)c2n1	.	.	.	.
